Laboratory results from PubChem BioAssay AID652104 (National Center for Advancing Translational Sciences (NCATS), 2013).
About 7,200 (1.8%) of roughly 410,000 compounds were called active. Inconclusive results (about 7%) are left out. The call rests on the fitted dose curve; in most records, active means well fitted activation curve with a large enough effect; inconclusive means small, poorly fitted or top-dose-only effect, or another doubt; inactive means no such curve, though single readings can be large or run the other way. Only a selection was taken, and actives are over-represented in it overall.

Experiment: qHTS of TDP-43 Inhibitors; further: nearly all actives have a fitted effect of over 50% in size; on Growth rescue (activation): % of control where 0% means no effect
Settings: TDP-43 expressing yeast growth rescue, BacTiter-Glo, 24 h; series mostly up to 46.1 µM
Method in brief: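 Growth rescue of TDP-43-toxic yeast measured as ATP luminescence (BacTiter-Glo). Cells grown to mid-log in raffinose, induced in galactose at OD600=0.02, exposed to compound 24 hr at 30 deg C.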
Potency means the concentration at half of the fitted maximal effect.

Potency, inactive:
COc1cccc(CNC(=O)C(=O)NCC(c2cccs2)S(=O)(=O)c2ccccc2)c1 (stereo unspecified)
COc1ccc(CN2CN(C(C)C)CSC2=S)cc1
COc1ccc(Cl)cc1NC(=O)c1oc(C)nc1C
O=C(NC1CCN(Cc2ccccc2)CC1)c1ccc(Cn2c(=O)c3ccccc3n(Cc3cccc(F)c3)c2=O)cc1
CCOC(=O)/C(=C\c1ccc([N+](=O)[O-])cc1)C(=O)c1cc(C(C)=O)c(Nc2ccccc2)s1
CCSc1ncc(Cl)c(C(=O)Nc2c(C(=O)c3ccccc3)oc3ccccc23)n1
COc1ccc(-c2nc(SCC(=O)N3CCCCC3C)n[nH]2)cc1 (stereo unspecified)
O=C(Nc1cc(C(F)(F)F)ccc1Cl)c1nc2ccccc2nc1N1CCCCC1
Cc1cccc(NC(=O)CN(c2ccc(C(C)C)cc2)S(=O)(=O)c2c(C)nn(C)c2C)c1C
CC(C)CNC(=O)COC(=O)c1ccccc1OCC(=O)Nc1ccc(Br)cc1
COc1cccc(NC(=O)C2CCN(c3cc(C)nc4c(-c5ccc(Cl)cc5)c(C)nn34)CC2)c1
CCOC(=O)c1cc(C)sc1NC(=O)C1CCC1
COC(C[C@H](O)CC(=O)[C@@H](C)OCc1ccccc1)OC
CCCc1c(-c2ccccc2F)ncn1Cc1ccccc1OC
CCOC(=O)c1ccc(NC(=O)Cn2c(=O)n(-c3ccc(C)cc3)c(=O)c3c2cnn3C)cc1
O=C(c1ccc(N2CCOCC2)c([N+](=O)[O-])c1)N1CCN(S(=O)(=O)c2cccs2)CC1
Cc1cccc(NC(=O)c2ccc(F)c(S(=O)(=O)N(C)C3CCCCC3)c2)c1
COc1cc(OC)c(NC(=O)c2cc(S(=O)(=O)N3CCCC3)cn2C)cc1Cl
Cc1nnc(SCC(=O)Nc2cccc(N)c2)n1-c1ccccc1
CCOC(=O)C1CCCN(C(=O)Cn2ncc3c(C)n(Cc4ccc(F)cc4)c(C)c3c2=O)C1 (stereo unspecified)
Cc1c(C(N)=O)sc2ncn(CCOc3ccccc3)c(=O)c12
O=C1CC(c2cccc(Br)c2)C2=C(CCCC2=O)N1 (stereo unspecified)
CCOc1ccc(CCNC(=O)c2csc3c2CCCCC3)cc1
O=C(CSc1nn(-c2ccc(F)cc2)c(=S)s1)NC1CCS(=O)(=O)C1 (stereo unspecified)
COc1ccc(S(=O)(=O)N2CCOCC2)c(C)c1C
COc1ccc(C)cc1S(=O)(=O)NCCc1ccccc1
COc1ccc(-c2cn3c(C)c(C(=O)Nc4cc(C)cc(C)c4)sc3n2)cc1
CCOc1cccc2c1N[C@@H](c1ccc(C(=O)O)cc1)[C@H]1CC=C[C@@H]21
CCCSc1nc2sc3c(c2c(=O)n1-c1cccc(Br)c1)CC(C)(C)OC3
COc1ccc(N(CC(=O)N2CCCCCC2)S(=O)(=O)c2ccccc2)cc1
COC(C[C@@H]1O[C@@H]1C(=O)[C@H](C)OCc1ccccc1)OC
Cc1ccc(C)c(Cn2c(C)c(CNCc3ccc(F)cc3)c(C(=O)O)c2C)c1
CCOc1c(Br)cc(/C=C2\C(=O)N(CCC#N)N=C2C)cc1OC
CCc1ccc(NC(=O)c2cc3c(=O)n(Cc4cccnc4)ccc3nc2C)cc1
CN(C)C(CNC(=O)CCCOc1ccccc1)c1ccco1 (stereo unspecified)
COc1cccc(N2C(=O)CC(N3CCN(S(=O)(=O)c4ccccc4)CC3)C2=O)c1 (stereo unspecified)
CCOc1cccc(CNC(=O)c2ccc(N3CCCC3)c(NC(=O)Nc3ccccc3CC)c2)c1
COc1ccc(C2CC(=O)NC(=O)C2)cc1
CC(C)(CNC(=O)Cc1ccc(Cl)cc1Cl)N1CCOCC1
O=C(/C=C/Nc1ccc(S(=O)(=O)Nc2cnc3ccccc3n2)cc1)c1cccnc1
Cc1ccc(C(=O)COC(=O)C(Cc2c[nH]c3ccccc23)NC(=O)c2ccc(Br)cc2)cc1 (stereo unspecified)
CCC(=O)N1N=C(c2ccc(OC)cc2)CC1c1cn(-c2ccccc2)nc1-c1cccs1 (stereo unspecified)
O=C(NC1CC(=O)N(c2ccc(F)cc2)C1)c1cccs1 (stereo unspecified)
CCN(CCCNC(=O)Cn1ncc2c([nH]c3ccccc32)c1=O)c1cccc(C)c1
Cc1ccc2nc(SCC(=O)Nc3cccc4ccccc34)nc(=O)n2c1
Cc1ccc2ncc(C(=O)Nc3ccc(OC(F)(F)F)cc3)c(=O)n2c1
NS(=O)(=O)c1ccc(NC(=O)C(=O)Nc2ccc3nc4n(c(=O)c3c2)CCCCC4)cc1
O=C(COC(=O)CSc1nnc(-c2ccc(Cl)cc2)o1)Nc1cc(Cl)cc(Cl)c1

Potency, active:
Cc1ccc(Nc2c(-c3ccc(C)cc3)nc3cnccn23)cc1 22.4 µM
O=C(c1cc(COc2cccc(C(F)(F)F)c2)on1)N1CCSCC1 22.4 µM
CCc1cc(C(c2ccccc2OC)N2CCOCC2)c(NC(=O)c2ccccc2)s1 (stereo unspecified) 20 µM
COCCCNc1ccn2nc(-c3ccc(CC(C)C)cc3)cc2n1 17.8 µM
COc1ccc(-c2cc(C(=O)N(C)Cc3ccccc3)c3ccccc3n2)cc1 14.1 µM
CC1Cc2ccccc2N1C(=O)CSc1nc2ccccc2o1 (stereo unspecified) 12.6 µM
CCNc1nc(-c2cc3ccccc3o2)cs1 14.1 µM
CC(C)c1cccc(C(C)C)c1Nc1cn[nH]c1 3.98 µM
Cc1ccc(C=O)c([B-](F)(F)F)c1 11.2 µM
COc1ccc(CCNC(=O)c2nn(C)c3c2CSc2ccccc2-3)cc1OC 11.2 µM
CCc1cc2c(N3CCN(c4nnc(CC)s4)CC3)ncnc2s1 17.8 µM
O=C(CSCc1ccc([N+](=O)[O-])cc1)NCCSCc1ccccc1 20 µM

Growth rescue (activation), inactive:
S=c1[nH]nc(NCCc2ccccc2)s1 -8.25% [at 0.397 µM]
